RE007 growth inh: less growth of the S. pombe RE007 Vpr strain; S. pombe RE007 Vpr strain, BacTiter-Glo ATP luminescence, 24 h; Potency, µM (highest dose often 92.2 µM), without a hit: top-dose activity change, negative = less growth, hits mostly inhibitors; 360,000 tested, 0.21% active; active means well fitted falling curve with a large enough effect; inconclusive means small, poorly fitted or top-dose-only effect; inactive means no such curve, though single readings can be large or run the other way; further: nearly all actives have a fitted effect of over 50% in size
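Fission yeast RE007 carrying one integrated HIV-1 vpr copy, seeded at OD 0.01 in PMG+AL medium with 23 nL pinned compound. Grown 24 h at 30 degrees; viability read by BacTiter-Glo luminescence after 5 min.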
AmpC detergent: blocks E. coli AmpC beta-lactamase in detergent assay | AmpC hydrolysis of nitrocefin, absorbance 480 nm, 0.01% Triton | Potency, µM (highest dose often 114 µM), for the others: at the top dose activity change, negative = inhibition, hits mostly inhibitors | 370,000 tested, 0.041% active | P00811 | AID 485294;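 further: 0% = no-compound wells and -100% = no-enzyme wells; nearly all actives have a fitted effect of over 25% in size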
Target sequence (P00811 whole entry, looked up): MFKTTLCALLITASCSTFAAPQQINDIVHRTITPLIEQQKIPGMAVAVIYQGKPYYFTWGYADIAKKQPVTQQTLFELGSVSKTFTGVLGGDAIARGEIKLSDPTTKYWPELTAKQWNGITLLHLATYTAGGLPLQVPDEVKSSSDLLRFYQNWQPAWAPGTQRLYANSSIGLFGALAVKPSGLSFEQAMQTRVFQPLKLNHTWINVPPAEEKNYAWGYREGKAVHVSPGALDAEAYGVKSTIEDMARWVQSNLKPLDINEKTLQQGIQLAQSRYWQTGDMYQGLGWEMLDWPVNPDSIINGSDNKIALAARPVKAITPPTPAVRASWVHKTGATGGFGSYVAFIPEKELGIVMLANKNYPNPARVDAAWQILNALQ
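AmpC (5.3 nM in the dispensed reagent) in 20 mM phosphate pH 7.0 with 0.01% (detergent screen) or 0.0001% Triton X-100 was preincubated with compounds for 15 min at room temperature. Nitrocefin was then added from an 800 uM solution, and hydrolysis was followed at 480 nm.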
Sm TGR inh: S. mansoni TGR enzyme inhibition; Q962Y6; Potency, µM (doses to about 114 µM), for inactives: at the highest dose activity change, negative = inhibition, hits mostly inhibitors; purified TGR, DTNB reduction, TNB absorbance 405 nm; 360,000 tested, 3% active; further: nearly all actives have a fitted effect of over 60% in size
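Kinetic colorimetric format: TGR-catalysed, NADPH-driven DTNB reduction monitored via TNB absorbance. Enzyme dispensed at 20 nM; compound exposure 15 min at room temperature before reaction start.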
AMA1 RON2 block: inhibitors of Plasmodium falciparum AMA1-RON2 interaction; Potency, µM (titrated, usually from 58.2 µM), inactives show at the highest dose activity change, negative = inhibition, usual class: inhibitors; AlphaScreen AMA1-biotinylated RON2 peptide binding; AID 720542; 360,000 tested, 0.2% active;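 further: 0% = vehicle wells and -100% = peptide control; nearly all actives have a fitted effect of over 45% in size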
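AMA1 (3D7) with his tag at 25 nM final met compounds first, then biotinylated RON2 peptide at 25 nM; detection used donor plus acceptor beads, 10 µg/mL apiece, read by AlphaScreen after 30 min at room temperature.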
AmpC no deterg: inhibitors of E. coli AmpC beta-lactamase without detergent; P00811; AmpC nitrocefin hydrolysis, absorbance 480 nm, 0.0001% Triton; Potency, µM (titrated, usually from 57.1 µM), inactives show at the top dose activity change, negative = inhibition, actives largely listed as inhibitors; 330,000 tested, 0.52% active; AID 485341;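 further: plate controls were no compound for no effect and no enzyme for full effect; nearly all actives have a fitted effect of over 20% in size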
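20 mM phosphate pH 7.0 + 0.01% (detergent screen) or 0.0001% Triton X-100; 5.3 nM AmpC reagent; cpd preinc 15 min RT; nitrocefin (800 uM stock) to start; A480 q20 s × 4 min; Activity was normalised to no-enzyme and no-compound control wells.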
* = called active by the depositor; ? = inconclusive; · = no result given; [ ] = dose if it differs, or a comment. This is a sample that favours compounds with a hit; in the whole collection about 3.2% have one here. Unless noted, the call rests on the fitted dose curve; in most records, active means well fitted curve in the direction sought with a large enough effect; inconclusive means small, poorly fitted or top-dose-only effect, or another doubt; inactive means no such curve, though single readings can be large; an effect the other way counts as inactive or inconclusive. Unless noted, on the % scale 0 is the no-effect control and ±100 the full control effect; potency means the concentration at half of the fitted maximal effect.

SMILES	RE007 growth inh	AmpC detergent	Sm TGR inh	AMA1 RON2 block	AmpC no deterg
O=C1c2ccccc2C(=O)c2cc(N3CCCCC3)ccc21	-18%	·	·	-11%	·
C/C=C(\C)C(=O)N[C@@H](C)CN1C2=NC[C@H](C(C)C)N2C[C@H]1Cc1ccc(OC)cc1	-13%	-1%	5.6µM*	-2%	53%
COc1ccc(NC(=O)COC(=O)c2ccc([N+](=O)[O-])o2)cc1Cl	-12%	4%	25µM*	-12%	-34%
O=C1c2ccccc2C(=O)C12Cc1ccccc1N1CCN(c3ccccc3)CC12 (stereo not given)	3%	-10%	-19%	-6%	-26%
Cc1ccc(CN2CCN(CCCc3ccccc3)CC2CCO)cc1 (stereo not given)	0%	-12%	-1%	-7%	64%
Cc1ccc2oc(C(=O)N(Cc3sccc3C)C3CCS(=O)(=O)C3)c(C)c2c1 (stereo not given)	·	-3%	8%	·	·
CCN(CC)CCN(C(=O)c1ccc(N2C(=O)CCC2=O)cc1)c1nc2cc3c(cc2s1)OCCO3	-5%	-9%	45µM*	-7%	6%
Cc1ccc(C(=O)N/C(=C\c2ccc(-c3ccccc3[N+](=O)[O-])o2)C(=O)NCCCN(C)C)cc1	-7%	-7%	8.9µM*	19%	62%
COc1ccc(Cl)cc1NC(=O)CSc1ccc(-c2sc(C)nc2C)nn1	·	7%	4%	·	·
ClC1=C(Cl)C(Cl)=C(Cl)C1=C/C=C/c1ccccc1	13%	-2%	50µM*	-8%	-36%
COc1ccc(S(=O)(=O)N(C)C(C)CCc2ccco2)cc1 (stereo not given)	-10%	-7%	20µM*	0%	-39%
CCOC(=O)C1CCN(C(c2ccccc2)c2c(O)cc(C)n(Cc3ccco3)c2=O)CC1 (stereo not given)	·	22%	8.9µM*	·	·
CC1Cc2ccccc2N1S(=O)(=O)c1nnc(NC(=O)c2ccccc2Br)s1 (stereo not given)	·	21%	3%	·	·
O=C(c1ccccc1)c1coc2c1C(=O)c1ccccc1C2=O	?	-6%	-28%	11%	-14%
Cc1ccc(N2C(=O)C3ON(c4ccccc4)C(c4ccncc4)C3C2=O)c(C)c1 (stereo not given)	-19%	-14%	50µM*	5%	110%
COc1ccc(NC(=O)CCNS(=O)(=O)c2cccc(C(C)=O)c2)cc1S(N)(=O)=O	2%	-14%	1%	12%	-21%
N#Cc1nccnc1S(=O)(=O)c1cccs1	-10%	-14%	0.1µM*	5%	-25%
O=C(Cn1nnc(-c2cccs2)n1)NCCc1ccccc1	0%	-13%	-8%	23%	-28%
Cc1ccc(S(=O)(=O)NC(=S)c2ccccc2)cc1	1%	·	·	12%	·
CC(C)[C@H]1CN=C2N(C[C@H](C)NC(=O)CCC3CCCCC3)[C@H](Cc3ccc(O)cc3)CN21	?	5%	20µM*	-5%	24%
Clc1ccc(/C=N/N2CCCCC2)cc1	-1%	11%	9%	-16%	-29%
CCOC(=O)C1CCN(C(c2cccc(F)c2)c2c(O)cc(C)n(CCOC)c2=O)CC1 (stereo not given)	·	23%	18µM*	·	·
CNCc1ccccc1Sc1cc(O)ccc1O	45%	?	3.5µM*	11µM*	-33%
CCCCOc1ccc(C(=O)N(Cc2nc(-c3ccc(Cl)cc3)no2)C(C)C)cc1	·	18%	3%	·	·
O=C(Cn1c(=O)oc2cc(Cl)ccc21)Nc1cccc(C(F)(F)F)c1	·	9%	6%	·	·
SMILES	RE007 growth inh	AmpC detergent	Sm TGR inh	AMA1 RON2 block	AmpC no deterg
Cc1cc(C)nc(N2CCC(C(=O)NCc3ccccc3F)CC2)n1	-6%	1%	·	14%	-22%
CC12CCC(C(=O)N(CSC(=S)N/N=C\c3ccccc3)C1=O)C2(C)C (stereo not given)	8%	?	4.5µM*	77%	-54%
CC1(C)CC(=O)N(c2cc(Cl)ccc2Cl)C(=O)C1	13%	1%	-1%	-6%	-9%
Cc1nc(N2CCCC2)c2c(C(=O)N3CCN(c4ccc(F)cc4)CC3)c(C)oc2n1	·	6%	8%	·	·
Cc1ccc(C)c(N2CCN(C(=O)CCS(=O)(=O)c3ccc4c(c3)oc(=O)n4C)CC2)c1	9%	1%	40µM*	-9%	183%
O=C(CSc1nnc(Nc2ccccc2F)s1)c1cc2ccccc2o1	-4%	-6%	-14%	13%	35µM*
COc1ccc(C(C)=O)cc1COC(=O)Cc1n[nH]c(=O)c2ccccc12	1%	-18%	18µM*	0%	-30%
COc1cc(C2/C(=C(/O)c3ccc(OCC(C)C)cc3)C(=O)C(=O)N2CCN(C)C)ccc1O (stereo not given)	12%	?	45µM*	1%	8%
CCn1nc2cc(C(=O)NCc3cc(C(F)(F)F)cc(C(F)(F)F)c3)ccc2c1OC	1%	0%	1%	-6%	55%
COC(=O)C1=CN(c2ccccc2OC)C(N)=C(C#N)C1c1cccc([N+](=O)[O-])c1 (stereo not given)	12%	·	·	-20%	·
CN(C)C(CNC(=O)c1cccc(S(=O)(=O)N2CC3(C)CC2CC(C)(C)C3)c1)c1ccco1 (stereo not given)	8%	?	25µM*	10%	150%
O=C(O)c1ccccc1C(=O)Nc1cccc([N+](=O)[O-])c1	·	-4%	1%	-2%	-3%
Cc1ccccc1N1C(=O)NC(=O)/C(=C\c2cc(Br)c(N3CCOCC3)o2)C1=O	4%	-14%	?	-11%	-25%
COc1ccc2c(CN3CC=C(c4ccccc4)CC3)cc(=O)oc2c1	-11%	5%	?	-20%	-20%
Cc1ccc(NC(=O)CSc2nc3ccc(NC(=O)c4ccco4)cc3s2)cc1	·	-8%	-7%	·	·
COc1ccc(Cl)cc1NC(=O)c1c(NCc2cccs2)sc2c1CCC(C)C2 (stereo not given)	·	-6%	-7%	·	·
Cc1c(Cl)cccc1NC(CC(=O)c1ccccc1)C(=O)O (stereo not given)	1%	4%	1µM*	9%	-13%
Cc1ccc(S(=O)(=O)CNC(=S)c2cccc(Cl)c2)cc1	-11%	-9%	3.5µM*	-1%	-20%
COc1ccc2ccc(O)c(CN3CCN(S(=O)(=O)c4cccc(C(F)(F)F)c4)CC3)c2c1	-10%	-10%	2.5µM*	-24%	-28%
O=C(NC1(C(F)(F)F)Oc2ccc(Cl)cc2O1)N1CCC2(CC1)OCCO2 (stereo not given)	17%	5%	45µM*	24%	-23%
FC(F)(F)C1=Nc2cccc3cccc(c23)N1	-3%	?	18µM*	?	8.9µM*
CCCC(=O)OCCNc1cc(Sc2nc3ccccc3[nH]2)c2nonc2c1[N+](=O)[O-]	-5%	?	0.5µM*	-25%	13µM*
CS(=O)(=O)c1ncc(Cl)c(C(=O)N2CCN(c3cccc(Cl)c3)CC2)n1	·	2%	3.5µM*	·	·

Screening results (PubChem BioAssay)
